This note sets out measurements from ChEMBL document CHEMBL5308504, “Tm Shift (DSF) assay results for EUbOPEN Chemogenomics Library” (2023).

Test [1] concerns the target Bromodomain-containing protein 4 (Homo sapiens) (UniProt O60885). As to conditions: Compound concentration 20.0 uM, Protein concentration 2.0 uM, Result type QC Liability.
Test [2] has as its target T1, Transcription intermediary factor 1-alpha (Homo sapiens) (UniProt O15164).
T1 sequence (whole entry): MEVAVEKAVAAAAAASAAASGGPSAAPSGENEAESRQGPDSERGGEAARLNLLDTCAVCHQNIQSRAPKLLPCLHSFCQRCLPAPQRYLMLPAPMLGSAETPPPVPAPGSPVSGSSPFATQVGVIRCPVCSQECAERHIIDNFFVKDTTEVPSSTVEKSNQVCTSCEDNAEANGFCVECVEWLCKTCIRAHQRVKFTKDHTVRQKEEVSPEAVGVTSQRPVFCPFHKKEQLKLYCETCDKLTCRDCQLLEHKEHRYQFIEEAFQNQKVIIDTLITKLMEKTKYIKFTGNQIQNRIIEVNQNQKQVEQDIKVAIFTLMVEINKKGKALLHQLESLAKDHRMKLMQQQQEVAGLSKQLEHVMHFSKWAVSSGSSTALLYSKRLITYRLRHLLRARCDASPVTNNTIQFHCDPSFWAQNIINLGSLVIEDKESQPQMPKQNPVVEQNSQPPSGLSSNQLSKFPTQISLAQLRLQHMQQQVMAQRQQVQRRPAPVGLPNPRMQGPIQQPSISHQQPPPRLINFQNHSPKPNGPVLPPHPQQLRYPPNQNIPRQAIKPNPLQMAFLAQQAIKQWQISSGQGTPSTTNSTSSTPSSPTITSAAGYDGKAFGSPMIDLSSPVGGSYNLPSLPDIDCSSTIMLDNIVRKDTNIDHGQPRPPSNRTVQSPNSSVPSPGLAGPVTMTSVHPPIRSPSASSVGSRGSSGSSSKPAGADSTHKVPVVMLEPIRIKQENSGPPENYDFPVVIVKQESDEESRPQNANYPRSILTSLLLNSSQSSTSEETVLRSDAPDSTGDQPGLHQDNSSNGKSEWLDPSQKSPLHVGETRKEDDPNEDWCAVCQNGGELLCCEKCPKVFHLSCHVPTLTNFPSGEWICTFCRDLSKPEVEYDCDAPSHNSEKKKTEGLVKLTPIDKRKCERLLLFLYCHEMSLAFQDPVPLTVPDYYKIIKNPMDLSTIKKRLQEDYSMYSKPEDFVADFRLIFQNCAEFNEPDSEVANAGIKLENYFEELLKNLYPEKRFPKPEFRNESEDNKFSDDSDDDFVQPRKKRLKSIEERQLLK
As to conditions: Compound concentration 20.0 uM, Protein concentration 2.0 uM, Result type QC Liability.

One may read the ΔTm as the change in melting temperature against a reference sample. As to `Nc1nc(-c2nn(Cc3ccccc3F)c3ncccc23)ncc1C1CC1`, the ΔTm in test [1] came out at 1.11 °C; in test [2], 0.4 °C.

As for `Cc1cc(-c2cnc(N)c3c(-c4ccc5scnc5c4)csc23)n(C)n1`, the ΔTm in test [1] is -1.04 °C; in test [2], -1.95 °C.

Consider `CN(C)C(=O)c1cc2cnc(Nc3ccc(N4CCN(CCCCNC(=O)COc5cccc6c5C(=O)N(C5CCC(=O)NC5=O)C6=O)CC4)cn3)nc2n1C1CCCC1` (configuration not stated), for which the ΔTm was -0.39 °C in test [1] and -1.79 °C in test [2].

With `N#CN1CC[C@H](C(=O)Nc2nc3c(s2)CN(C(=O)CN=[N+]=[N-])CC3)C1`, the ΔTm in test [1] is -0.19 °C; in test [2], -1.13 °C.

Regarding `O=C(O)CCC/C=C\C[C@@H]1[C@@H](/C=C/[C@@H](O)COc2cccc(C(F)(F)F)c2)[C@H](O)C[C@@H]1O`, the ΔTm was -0.49 °C in test [1] and -0.79 °C in test [2].

As for `c1ccc2c(-c3coc4cc(-c5ccc(N6CCNCC6)cc5)cnc34)ccnc2c1`, the shift in melting temperature (ΔTm) was -1.89 °C in test [1] and -2.14 °C in test [2].

With `Fc1ccc(Cl)cc1-c1nc(Nc2ccncc2)c2nccnc2n1`, the shift in melting temperature (ΔTm) is -2.28 °C in test [1] and -1.86 °C in test [2].

Regarding `Cc1cc2c(ncn2C2(C)CN(C(=O)c3ccn(CC4CCN([C@H]5C=CCCCC5)CC4)c3)C2)c(N)n1`, the ΔTm is -1.87 °C in test [1] and -2.7 °C in test [2].

As to `Clc1cccc(Nc2nccc(NCCCN3CCOCC3)n2)c1`, the thermal shift (ΔTm) was -3.15 °C in test [1] and -3.59 °C in test [2].

Regarding `COc1ccccc1-c1cc(Nc2cccc(CS(N)(=O)=O)c2)ncn1`, the shift in melting temperature (ΔTm) in test [1] was -0.36 °C; in test [2] it was -0.57 °C.

For the compound `C=CC[C@@H]1/C=C(\C)C[C@H](C)C[C@H](OC)[C@H]2O[C@@](O)(C(=O)C(=O)N3CCCC[C@H]3C(=O)O[C@H](/C(C)=C/[C@@H]3CC[C@@H](O)[C@H](OC)C3)[C@H](C)[C@@H](O)CC1=O)[C@H](C)C[C@@H]2OC`, the shift in melting temperature (ΔTm) in test [1] is -1.85 °C; in test [2] it was -0.9 °C.

For the compound `C[C@H](NC(=O)c1cc(Cl)ccc1Oc1ccc(F)cc1)c1ccc(C(=O)O)cc1`, the ΔTm in test [1] was -0.23 °C; in test [2], -0.34 °C.

As to `CCn1c(=O)c2c(C)c(C(=O)N3CCC(O)CC3)sc2n(CCC(F)(F)F)c1=O`, the ΔTm is -12.7 °C in test [1] and 0.23 °C in test [2].

As for `Cc1nc(Nc2cnn(C3CCNCC3)c2)nc2c1N(C)C(=O)c1cc3ccccc3cc1N2C`, the results for the ΔTm in test [1] and in test [2] were -2.15 °C and -2.83 °C, respectively.

Take `CC(C)c1cnc(NC(=O)Cc2ccccc2)s1`: the values for the thermal shift (ΔTm) in test [1] and in test [2] were -1.14 °C and -1.45 °C, respectively.

`CNc1[nH]c(Nc2ccc(C(=O)N3CCOCC3)cc2OC)nc2ncc(Cl)c1-2`: the ΔTm in test [1] is -0.77 °C; in test [2], -2.36 °C.

As to `COc1cc(N(C)c2ccnc3ccc(C(F)(F)F)cc23)cc(OC)c1OC`, the values for the thermal shift (ΔTm) in test [1] and in test [2] were -0.67 °C and -4.07 °C, respectively.

In the case of `CC(=O)N(CCN(C)C)c1ccc(N/C(=C2\C(=O)Nc3cc(Cl)ccc32)c2ccccc2)cn1`, the figures for the thermal shift (ΔTm) in test [1] and in test [2] were -1.57 °C and -4.13 °C, respectively.

Consider `Cc1nc2ccc(Cl)cc2c(-c2ccccc2)c1CC(=O)O`, for which the ΔTm in test [1] was -0.84 °C; in test [2], 0.64 °C.

Take `N#Cc1ccc(C#CC[C@@H](C#N)NC(=O)[C@H]2CCCCN2)cc1F`: the shift in melting temperature (ΔTm) in test [1] was -1.11 °C; in test [2], 0.64 °C.

In the case of `Cn1nc(C(=O)NCc2ccc(C(=O)O)cc2)cc1-c1ccc2[nH]ccc2c1`, the results for the thermal shift (ΔTm) in test [1] and in test [2] were -0.1 °C and 0.43 °C, respectively.

Take `CNC(=O)c1c[nH]c2ccc(Nc3nccc(-c4ccccn4)n3)cc12`: the values for the shift in melting temperature (ΔTm) in test [1] and in test [2] were -1.78 °C and -0.94 °C, respectively.

On to `COC1(C#Cc2ccc(Cl)c(-c3ncc4c(n3)-c3sc(NC(C)=O)nc3CC4)c2)CCN(C)CC1`, for which the shift in melting temperature (ΔTm) in test [1] was -2.24 °C; in test [2], -3.35 °C.

`CC[C@@H]1C(=O)N(C)c2cnc(Nc3ccc(C(=O)NC4CCN(C)CC4)cc3OC)nc2N1C1CCCC1`: the shift in melting temperature (ΔTm) in test [1] worked out at 6.02 °C; in test [2], 0.07 °C.

For `CN1CCC(C#N)(NC(=O)[C@@H](NC(=O)N2CCOCC2)C(C)(C)C)CC1`, the thermal shift (ΔTm) in test [1] stood at 0.17 °C; in test [2], 0.14 °C.

As for `CCS(=O)(=O)c1ccc(OC)c(Nc2ncc(-c3cccc(F)c3)o2)c1`, the ΔTm in test [1] is -2.4 °C; in test [2], -1.42 °C.

In the case of `CCS(=O)(=O)Nc1cccc(Oc2cc(F)cc(Nc3ccc(I)cc3F)c2NS(=O)(=O)C2CC2)c1`, the ΔTm in test [1] was -2.86 °C; in test [2], 3.45 °C.

For `N#Cc1ccc(COc2ccc(Br)cc2CNCCO)cn1`, the ΔTm in test [1] was -0.82 °C; in test [2] it was -0.53 °C.

`CCn1c(CNC(=O)c2nc(Cl)cnc2N)[n+](CC)c2ccc(C(=O)N(C)CCN(C)C)cc21`: the ΔTm in test [1] is -0.61 °C; in test [2], 0.2 °C.

Turning to `O=C(NCCS(=O)(=O)c1ccc(C(F)(F)F)cn1)c1ccc(Cl)cc1`, the figures for the ΔTm in test [1] and in test [2] were -3.11 °C and -2.42 °C, respectively.

Consider `Cc1cc(Cn2c(N3CC4(CNC4)C3)nc3c(N4CCN(C)CC4)cc(Cl)cc32)cc(C)c1F`, for which the ΔTm in test [1] was -1.49 °C; in test [2] it was -0.77 °C.

Turning to `COc1ccc2c(O[C@@H]3C[C@H]4C(=O)N[C@]5(C(=O)NS(=O)(=O)C6(C)CC6)CC5/C=C\CCCCC[C@H](NC(=O)c5ccn(C)n5)C(=O)N4C3)cc(OC(C)C)nc2c1C` (some centres not stated), the shift in melting temperature (ΔTm) in test [1] was 1.29 °C; in test [2] it was 0.91 °C.

Regarding `C1=Cc2ccccc2C(=C2CCN(CCCCc3nnn[nH]3)CC2)c2ccccc21`, the ΔTm in test [1] is -12.7 °C; in test [2] it was -0.3 °C.

Turning to `CNC(=O)c1ccc2c(c1)ncn2-c1ccc(CC(=O)OC(C)(C)C)cc1`, the shift in melting temperature (ΔTm) in test [1] is -0.5 °C; in test [2] it was -3.2 °C.

Take `CC(C)(O)CNC(=O)N1C(=O)N(c2cccc(C(F)(F)F)c2)C2=C(C(=O)CC2)[C@@H]1c1ccc(C#N)cc1`: the results for the shift in melting temperature (ΔTm) in test [1] and in test [2] were -0.6 °C and 0.83 °C, respectively.

Consider `CN(C)C(=O)Cn1cc(-c2ccc(-c3nnc4ccccn34)cc2)cn1`, for which the ΔTm was -1.96 °C in test [1] and 0.35 °C in test [2].
